This note sets out measurements from PubChem BioAssay (NCATS).

Results filed as inconclusive are left out. Activity calls are given as the source filed them. Unless noted, calls follow the shape of the dose curve; as a rule, active = well fitted curve in the direction sought with a large enough effect; inconclusive = small, poorly fitted or top-dose-only effect, or another doubt; inactive = no such curve, though single readings can be large; an effect the other way counts as inactive or inconclusive.

The target in assay [1] is Cytochrome P450 3A4 (Homo sapiens) (UniProt P08684). The assay is described as follows: qHTS Assay for Inhibitors and Substrates of Cytochrome P450 3A4 (AID 884). Also: % is scaled to controls: 0 for no effect and ±100 for the full control effect; nearly all actives have a fitted effect of over 50% in size. In a few lines: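 Luminescent readout of luciferin produced by CYP3A4 (20 nM) dealkylation of Luciferin-PPXE, 25 uM (its KM). NADPH-driven reaction ran 60 min at RT after 10 min compound preincubation; data scaled to 57 uM ketoconazole as 100% inhibition.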
For orientation: In qHTS, concentration-response curves come from the screen itself.

Assay [2] can be described thus: Confirmation and Secondary Assay for Modulators of Hemoglobin Beta Chain Splicing at IVS2 654 locus (AID 910).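 Also: HeLa cells stably carrying EGFP split by mutant beta-globin IVS2-654 intron; % of control where 0% means no effect.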 In a few lines:
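HeLa cells stably expressing EGFP interrupted by β-globin IVS2-654 intron, seeded overnight in Opti-MEM/2% FCS, then treated 2 days at 37 °C. Restored splicing read as total peak GFP intensity per well by laser scanning cytometry (488 nm excitation, 500–520 nm emission); 500 nM antisense PNA as control.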

A short description of assay [3]: Confirmation and Secondary Assay for Modulators of Hemoglobin Beta Chain Splicing at IVS2 705 locus (AID 930).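 Also: HeLa cells stably expressing the EGFP-705 splicing reporter; GFP fluorescence per well restored by corrected splicing of the IVS2-705 intron in EGFP; % of control where 0% means no effect.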 A digest of the protocol:
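Secondary splice-site specificity test uses HeLa expressing CMV-driven EGFP interrupted by IVS2-705; cells were treated 2 days at 37C with 500 nM antisense PNA as positive control.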

Assay [4] can be described thus: qHTS Assay for Lipid Storage Modulators (AID 1519; calls by dose curve; as to activity change, negative = inhibition: % is scaled to controls: 0 for no effect and ±100 for the full control effect). The following applies: Drosophila S3 cells, BODIPY lipid droplet/cell ratio, laser cytometry, cells loaded with oleic acid. A digest of the protocol:
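Cells seeded at 5,000 per well were treated with compounds over a concentration series and loaded with oleic acid (400 uM, as added). Lipid droplet fluorescence (488 nm excitation, 500-530 nm channel) was read by laser-scanning cytometry and normalized to 20 uM Triacsin C.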

The target of assay [5] is Ubiquitin carboxyl-terminal hydrolase 1 (Homo sapiens) (UniProt O94782). The assay is described as follows: Inhibitors of USP1/UAF1: Pilot qHTS (AID 504865). Also: nearly all actives have a fitted effect of over 35% in size. Also: potency is read from the fitted curve at half-maximal effect.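 As to activity change, negative = inhibition: rhodamine fluorescence freed from ubiquitin-rhodamine substrate followed over time; top concentration of the series differs between compounds; % is scaled to controls: 0 for no effect and ±100 for the full control effect.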 A digest of the protocol:
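USP1/UAF1 complex (1nM) preincubated with compound 15 min at room temperature, then Ub-Rho substrate (150nM final) added. Fluorescence read kinetically at 480/540 nm, 6 reads every 60 seconds. Buffer: 50mM HEPES pH 7.8, 0.5mM EDTA, 0.1 mg/ml BSA, 1mM TCEP, 0.01% Tween-20.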

In assay [6] the target is Cytochrome P450 3A4 (Homo sapiens) (UniProt P08684). The assay is described as follows: qHTS Assay for Activators of Cytochrome P450 3A4 (AID 885). Also: nearly all actives have a fitted effect of over 65% in size. A digest of the protocol: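 Human CYP3A4 dealkylates Luciferin-PPXE to luciferin, which luciferase detection converts to light. Substrate was at its KM (25uM), buffer 200mM KPO4, reaction 60 min at RT.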
Setting [7] is: measured here: cell count channel max response.
The mark [8] stands for this setting: measured here: lipid channel max response.

Sequence of Ubiquitin carboxyl-terminal hydrolase 1 (Homo sapiens) (O94782 whole entry, looked up): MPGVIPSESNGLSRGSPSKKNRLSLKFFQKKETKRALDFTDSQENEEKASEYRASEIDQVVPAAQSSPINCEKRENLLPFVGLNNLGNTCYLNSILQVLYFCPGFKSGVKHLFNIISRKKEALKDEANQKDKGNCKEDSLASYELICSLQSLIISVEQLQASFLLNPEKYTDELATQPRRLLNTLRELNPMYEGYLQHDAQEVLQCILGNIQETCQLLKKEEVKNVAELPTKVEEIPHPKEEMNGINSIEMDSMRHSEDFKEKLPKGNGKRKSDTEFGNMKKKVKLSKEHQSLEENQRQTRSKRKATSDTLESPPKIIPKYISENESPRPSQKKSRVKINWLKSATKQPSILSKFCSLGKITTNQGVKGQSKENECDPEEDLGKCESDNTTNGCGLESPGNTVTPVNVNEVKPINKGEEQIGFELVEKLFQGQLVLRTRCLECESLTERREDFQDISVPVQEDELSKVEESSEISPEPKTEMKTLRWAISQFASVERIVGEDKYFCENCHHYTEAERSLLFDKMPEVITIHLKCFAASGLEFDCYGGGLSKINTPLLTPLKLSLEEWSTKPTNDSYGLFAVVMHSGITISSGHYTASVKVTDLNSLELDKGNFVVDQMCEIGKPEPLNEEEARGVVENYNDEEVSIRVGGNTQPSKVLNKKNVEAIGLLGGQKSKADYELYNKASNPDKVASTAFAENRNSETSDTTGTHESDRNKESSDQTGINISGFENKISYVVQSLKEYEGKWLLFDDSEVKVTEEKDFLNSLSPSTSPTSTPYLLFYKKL
Sequence of Cytochrome P450 3A4 (Homo sapiens) (P08684 whole entry, looked up): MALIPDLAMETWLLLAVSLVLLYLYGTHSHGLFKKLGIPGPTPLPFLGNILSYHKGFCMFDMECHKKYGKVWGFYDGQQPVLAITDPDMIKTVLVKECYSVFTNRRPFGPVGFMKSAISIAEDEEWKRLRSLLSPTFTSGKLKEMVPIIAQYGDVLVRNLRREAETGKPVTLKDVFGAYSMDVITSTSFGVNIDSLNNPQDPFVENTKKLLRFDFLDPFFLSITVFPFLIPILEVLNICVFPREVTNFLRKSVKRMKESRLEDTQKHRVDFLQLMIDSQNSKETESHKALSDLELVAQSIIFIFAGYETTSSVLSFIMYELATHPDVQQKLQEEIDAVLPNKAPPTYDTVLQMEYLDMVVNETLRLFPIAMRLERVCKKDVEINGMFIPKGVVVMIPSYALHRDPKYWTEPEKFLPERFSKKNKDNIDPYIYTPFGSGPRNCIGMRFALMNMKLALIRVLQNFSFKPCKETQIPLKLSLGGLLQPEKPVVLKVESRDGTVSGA

For `CC(N)[C@H](O)c1ccccc1` (some centres not stated), the Potency entry in assay [1], in assay [2], in assay [3] and in assay [5] was “inactive” in each case. Moreover, in assay [4] (at 57.5 µM (top of the series)), the activity change, negative = inhibition was 2.72% (inactive). Further, the max response in assay [4] (setting [7]) was 12.8%; in assay [4] (setting [8]), 19.5%.
As for `CC(C)(O)C1C2OC(=O)C1[C@]1(O)CC3O[C@@]34C(=O)OC2[C@@]14C` (some centres not stated), the Potency entry in assay [2], in assay [3] and in assay [5] was “inactive” throughout. The activity change, negative = inhibition in assay [4] (at 57.5 µM (top of the series)) was 4.81% (inactive). Moreover, the max response in assay [4] (setting [7]) came out at 5.32%; in assay [4] (setting [8]), 12.9%.
Turning to `CCOC(=O)C1C(C=C(C)C)C1(C)C` (configuration not stated), the Potency result in assay [1], in assay [2], in assay [3] and in assay [5] was “inactive” each time. Moreover, the activity change, negative = inhibition in assay [4] (at 57.5 µM (top of the series)) is 2.84% (inactive). Moreover, the max response in assay [4] (setting [7]) is -1.43%; in assay [4] (setting [8]) it was 3.02%.
On to `CC1C(=O)OC2C1CC[C@@]1(C)C=CC(=O)[C@@]3(C)O[C@@]213` (some centres not stated), for which the Potency result in assay [6], in assay [2], in assay [3] and in assay [5] was “inactive” each time. In addition, the activity change, negative = inhibition in assay [4] (at 57.5 µM (top of the series)) was 3.63% (inactive). In addition, the max response is -6.2% in assay [4] (setting [7]) and 2.49% in assay [4] (setting [8]).
For `NNCc1ccccc1`, the Potency result in assay [6], in assay [2], in assay [3] and in assay [5] was “inactive” each time. Moreover, the activity change, negative = inhibition in assay [4] (at 57.5 µM (top of the series)) is 14.8% (inactive). Besides, the max response was 5.74% in assay [4] (setting [7]) and 20.3% in assay [4] (setting [8]).
As to `CC1C(=O)OC2C(O)C34C5OC(=O)[C@@]3(OC3OC(=O)[C@H](O)[C@]34C(C(C)(C)C)C5O)[C@]12O` (some centres not stated), the Potency entry in assay [1], in assay [2], in assay [3] and in assay [5] was “inactive” in each case. In addition, in assay [4] (at 57.5 µM (top of the series)), the activity change, negative = inhibition was 0.291% (inactive). For the same compound, the max response in assay [4] (setting [7]) is 13.6%; in assay [4] (setting [8]), 14.3%.
Consider `CCN1C[C@@]2(OC(=O)c3ccccc3NC(C)=O)CCC(OC)[C@@]34C5CC6C(OC)C[C@@](O)(C(CC23)[C@@H]14)C5(O)C6OC` (some centres not stated), for which the Potency entry in assay [1], in assay [2], in assay [3] and in assay [5] was “inactive” each time. In assay [4] (at 57.5 µM (top of the series)), the activity change, negative = inhibition was 4.73% (inactive). The max response in assay [4] (setting [7]) was determined as 10.9%; in assay [4] (setting [8]), 17%.
Regarding `CCC(C)C(=O)OC1C(O)C2C(CN3CC(C)CCC3[C@]2(C)O)C2C[C@]34O[C@@]5(O)C(OC(=O)C(C)(O)C(C)O)CCC3(C)C5C(OC(C)=O)C(OC(C)=O)C4[C@@]21O` (some centres not stated), the Potency entry in assay [1], in assay [2], in assay [3] and in assay [5] was “inactive” throughout. The activity change, negative = inhibition in assay [4] (at 57.5 µM (top of the series)) is 4.38% (inactive). Besides, the max response in assay [4] (setting [7]) was 24.4%; in assay [4] (setting [8]), 35.3%.
On to `CNC(C)[C@H](O)c1ccccc1` (some centres not stated), for which the Potency entry in assay [2], in assay [3] and in assay [5] was “inactive” throughout. In assay [4] (at 57.5 µM (top of the series)), the activity change, negative = inhibition was 9.2% (inactive). Also, the max response in assay [4] (setting [7]) worked out at 21.5%; in assay [4] (setting [8]), 37.3%.
As for `C[C@@]12CCC(=O)C[C@@H]1CC[C@@H]1[C@@H]2CC[C@]2(C)C(=O)CC[C@@H]12`, the Potency entry in assay [2], in assay [3] and in assay [5] was “inactive” in each case. Further, in assay [4] (at 57.5 µM (top of the series)), the activity change, negative = inhibition is 6.14% (inactive). For the same compound, the results for the max response in assay [4] (setting [7]) and in assay [4] (setting [8]) were 2.79% and 10.6%, respectively.
As for `CC1(C)C(O)CC(=O)[C@]2(C)C1CC(=O)[C@]1(C)C2CC[C@@]2(C)C(c3ccoc3)OC(=O)C3O[C@@]321` (some centres not stated), the Potency result in assay [6], in assay [2], in assay [3] and in assay [5] was “inactive” each time. Besides, the activity change, negative = inhibition in assay [4] (at 57.5 µM (top of the series)) was -3.35% (inactive). Further, the figures for the max response in assay [4] (setting [7]) and in assay [4] (setting [8]) were 16.1% and 14.7%, respectively.
With `CC1CC2CC(=O)C3CCCN4CCCC2[C@]34C1` (some centres not stated), the Potency result in assay [2], in assay [3] and in assay [5] was “inactive” each time. Moreover, in assay [4] (at 57.5 µM (top of the series)), the activity change, negative = inhibition was 3.72% (inactive). The max response in assay [4] (setting [7]) was determined as 9.37%; in assay [4] (setting [8]) it was 11.3%.
Regarding `O=C(O)CCC1NCC2CC1CN1CCCCC21` (configuration not stated), the Potency result in assay [2], in assay [3] and in assay [5] was “inactive” throughout. Further, the activity change, negative = inhibition in assay [4] (at 57.5 µM (top of the series)) was 2.61% (inactive). In addition, the results for the max response in assay [4] (setting [7]) and in assay [4] (setting [8]) were 3.62% and 5.45%, respectively.
As to `C[C@]12CCC3C(CC[C@]4(O)CC(O)CC[C@@]34C=O)[C@]1(O)CCC2C1=CC(=O)OC1` (some centres not stated), the Potency result in assay [2], in assay [3] and in assay [5] was “inactive” in each case. Besides, in assay [4] (at 57.5 µM (top of the series)), the activity change, negative = inhibition is -3.74% (inactive). The max response is 12.5% in assay [4] (setting [7]) and 11% in assay [4] (setting [8]).
As to `CNC(=O)Oc1ccc2c(c1)[C@@]1(C)CCN(C)[C@@H]1N2C`, the activity change, negative = inhibition in assay [4] (at 25.7 µM (top of the series)) is -1.12% (inactive). Moreover, the max response is -3.51% in assay [4] (setting [7]) and -6.16% in assay [4] (setting [8]). Also, the Potency entry in assay [5] is “inactive”.
With `CNc1ccccc1C(=O)O`, the Potency entry in assay [1], in assay [2], in assay [3] and in assay [5] was “inactive” each time. Also, the activity change, negative = inhibition in assay [4] (at 57.5 µM (top of the series)) is -0.857% (inactive). Moreover, the max response in assay [4] (setting [7]) was 25%; in assay [4] (setting [8]) it was 25.4%.
Consider `CCC(C)C(=O)c1c(O)c(C)c2oc3c(C)c(O)c(C(=O)C(C)CC)c(O)c3c2c1O` (configuration not stated), for which the Potency result in assay [1], in assay [2], in assay [3] and in assay [5] was “inactive” throughout. Also, the activity change, negative = inhibition in assay [4] (at 57.5 µM (top of the series)) is -5.67% (inactive). For the same compound, the figures for the max response in assay [4] (setting [7]) and in assay [4] (setting [8]) were -3.74% and -10.1%, respectively.
Take `N#CC(O[C@@H]1OC(COC2OC(CO)C(O)C(O)[C@@H]2O)C(O)C(O)C1O)c1ccccc1` (some centres not stated): the Potency entry in assay [1], in assay [2], in assay [3] and in assay [5] was “inactive” throughout. In addition, in assay [4] (at 57.5 µM (top of the series)), the activity change, negative = inhibition was 2.68% (inactive). Further, the max response in assay [4] (setting [7]) is -0.407%; in assay [4] (setting [8]) it was 5.27%.
`CCCCC/C=C\C/C=C\C/C=C\C/C=C\CCCC(=O)O`: in assay [6], the Potency result is “inactive”. The activity change, negative = inhibition in assay [4] (at 57.5 µM (top of the series)) was -9.9% (inactive). The max response in assay [4] (setting [7]) worked out at 20.2%; in assay [4] (setting [8]) it was 8.84%. The Potency in assay [5] was 50.1 µM (active).
